Data on 39 molecules can be found in PubChem BioAssay (NCI).

Compounds without any hit were thinned out: in the full panel of roughly 83,000, 20% have a hit.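 Values shown are percent growth following 48 h exposure of cells in 96-well plates to a single concentration of compound; below 10 was considered active.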 Activity calls are given as the source filed them.

For one experiment, the system named is UACC-62 melanoma. In words: NCI-60 one-dose screen, 48 h (100 = growth as untreated, 0 = no growth, -100 = all killed). The conditions noted are these: 10 µM unless noted.
On to `Oc1cccc2ccc(-c3nnc(SCc4ccc(O)c5ncccc45)o3)nc12`, for which the growth was 9.35% (active).

Regarding `Cc1ccc2sc3c(c2c1)OC(N)=C(C#N)C3c1ccc(Cl)cc1` (stereo not drawn), the growth was 45.7% (inactive).

Turning to `COc1ccc(/C=C/C(=O)c2cc(S(N)(=O)=O)c(OC)cc2OC)cc1`, the growth is 76.8% (inactive).

As to `COc1ccc(CCN2C(=O)CSC2=S)cc1`, the growth is 94.2% (inactive).

For the molecule `COc1cc(-c2nc(SC(C)C)n(C(C)C)c(=O)c2C#N)ccc1OCc1ccccc1`, the growth was 90.4% (inactive).

For the molecule `O=C1/C(=C/C=C/c2ccco2)SC(=S)N1c1ccccc1`, the growth was 70.7% (inactive).

With `CNC(=O)c1cc(Oc2ccc3nc(NC(=O)c4cc(N5CCOCC5)cc(C(F)(F)F)c4)sc3c2)ccn1`, the growth is 72.4% (inactive).

For `CNC(=O)c1cc(Oc2ccc3nc(NC(=O)c4cccc(OC(F)(F)F)c4)sc3c2)ccn1`, the growth was 78.4% (inactive).

For the molecule `Cc1ccc(C(=O)NN2C(=O)/C(=C/C=C/c3ccco3)SC2=S)cc1`, the growth was 85.3% (inactive).

As for `Cc1ccc2c(c1)C(=O)/C(=C/c1cccc(F)c1)S2`, the growth was 83.7% (inactive).

As for `COc1cccc(C(=O)Nc2cccc(C#Cc3cccc4[nH]nc(N)c34)c2)c1`, the growth is 57.6% (inactive).

On to `Cc1ccc(N2C(=O)/C(=C/C=C/c3ccco3)SC2=S)cc1`, for which the growth is 89% (inactive).

As to `COc1cc(OC)c(S(N)(=O)=O)cc1C(=O)/C=C/c1ccc(C)cc1`, the growth is 33.8% (inactive).

As for `Cc1ccc(-c2nnc(SCc3ccc(O)c4ncccc34)n2-c2ccccc2)cc1`, the growth was -27.7% (active).

Another experiment relates to LOX IMVI melanoma. The experiment is described as above. Particulars: 10 µM unless noted.
With `Oc1cccc2ccc(-c3nnc(SCc4ccc(O)c5ncccc45)o3)nc12`, the growth was 8.81% (active).

For `COC(=O)c1[nH]nc2c1C1(C(=O)N(C)c3ccccc31)C(C#N)=C(N)O2` (stereo not drawn), the growth was 97% (inactive).

Turning to `Cc1ccc2sc3c(c2c1)OC(N)=C(C#N)C3c1ccc(Cl)cc1` (stereo not drawn), the growth was 86.9% (inactive).

For `CC1=NC2=NN3C(=NN2C(c2ccccc2)=C1)N=NC(c1ccc(Br)cc1)=C3c1ccc(Br)cc1`, the growth is 100% (inactive).

For `Cn1ccnc1C(=O)/C=C/c1ccc(NC(=O)c2c(F)c(F)c(F)c(F)c2F)cc1`, the growth is 81.6% (inactive).

Regarding `COc1ccc(/C=C/C(=O)c2cc(S(N)(=O)=O)c(OC)cc2OC)cc1`, the growth is 52.2% (inactive).

For `N#Cc1cccc(CN2CCC3=C(C2)C(=O)N(Cc2ccc(Cl)cc2)C2=NCCCN23)c1`, the growth is 43.8% (inactive).

As to `Cc1nn(-c2ccccc2)c2ncnc(N/N=C/c3ccccc3O)c12`, the growth was 2.3% (active).

Regarding `COc1ccc(CCN2C(=O)CSC2=S)cc1`, the growth is 30.3% (inactive).

`CC(=O)N1C(=S)NC(=O)C1CC(C)C` (stereo not drawn): the growth was 95.5% (inactive).

`Cc1ccc2sc3c(c2c1)OC(N)=C(C#N)C3c1cccc(F)c1` (stereo not drawn): the growth was 8.96% (active).

On to `COc1cc(-c2nc(SC(C)C)n(C(C)C)c(=O)c2C#N)ccc1OCc1ccccc1`, for which the growth is 62.1% (inactive).

`C/C(=N\O)[C@H]1C[C@]23CC[C@]4(C)[C@H](CC[C@@H]5[C@@]6(C)CC/C(=N/O)C(C)(C)[C@@H]6CC[C@]54C)[C@H]2[C@H](C)C1(C)OC3`: the growth is 98.2% (inactive).

In the case of `NS(=O)(=O)c1ccc(-n2cc(-c3cccc(NC(=O)c4ccc(N5CCOCC5)c(C(F)(F)F)c4)c3)nn2)cc1`, the growth was 9.34% (active).

`O=C1/C(=C/C=C/c2ccco2)SC(=S)N1c1ccccc1`: the growth was 26% (inactive).

`COc1cc(OC)c(S(N)(=O)=O)cc1C(C)=O`: the growth is 105% (inactive).

With `CNC(=O)c1cc(Oc2ccc3nc(NC(=O)c4cc(N5CCOCC5)cc(C(F)(F)F)c4)sc3c2)ccn1`, the growth is 83.5% (inactive).

Turning to `CCCCCc1ccc(S(=O)(=O)Nc2cccc(-c3csc(NC(=O)CCCCCN4CCN(CCO)CC4)n3)c2)cc1`, the growth is -60.3% (active).

With `CNC(=O)c1cc(Oc2ccc3nc(NC(=O)c4cccc(OC(F)(F)F)c4)sc3c2)ccn1`, the growth was 85.2% (inactive).

Consider `Cc1cc(C)c(N2C(=O)CC(Nc3ccc(Cl)cc3Cl)C2=O)c(C)c1` (stereo not drawn), for which the growth was 96% (inactive).

Turning to `Cc1ccc(C(=O)NN2C(=O)/C(=C/C=C/c3ccco3)SC2=S)cc1`, the growth was 99.7% (inactive).

Consider `CC/C(=C/c1c(O)cccc1OC)c1ccc2c(OC)cccc2[o+]1`, for which the growth is 95% (inactive).

As to `Cc1ccc2c(c1)C(=O)/C(=C/c1cccc(F)c1)S2`, the growth is 114% (inactive).

Consider `COc1cc(/C=C2\C(=O)Nc3ccccc32)ccc1OCc1ccc(F)cc1`, for which the growth is 97.3% (inactive).

`N/C(=N\C(N)=N\c1nc2ccccc2s1)c1ccc(C(F)(F)F)cc1`: the growth is 18.3% (inactive).

For the molecule `CN(C)CCNC(=O)c1ccc(-c2nc3ccc4[nH]ncc4c3c3c2COCC3)cc1`, the growth is -72.4% (active).

For the molecule `O=C(Nc1ccc(N=Cc2c(O)[nH]c3ccccc23)cc1)Nc1nccs1`, the growth is 35.1% (inactive).

In the case of `O=C(Nc1nonc1-c1ccccc1)c1ccc(C(F)(F)F)cc1`, the growth is -46.7% (active).

As for `COc1cccc(C(=O)Nc2cccc(C#Cc3cccc4[nH]nc(N)c34)c2)c1`, the growth was 37% (inactive).

Take `Cn1ccnc1C(=O)/C=C/c1ccc(NC(=O)c2ccc(F)cc2)cc1`: the growth was 6.38% (active).

Consider `Nc1nc(-c2cccc([N+](=O)[O-])c2)c(N=Nc2ccccc2)s1`, for which the growth was 53.5% (inactive).

As for `Cc1ccc(N2C(=O)/C(=C/C=C/c3ccco3)SC2=S)cc1`, the growth is 96.2% (inactive).

Turning to `COc1cc(OC)c(S(N)(=O)=O)cc1C(=O)/C=C/c1ccc(C)cc1`, the growth is 1.84% (active).

Take `CN1CCC(n2cc(Nc3ncc4c(=O)n(-c5c(Cl)cccc5Cl)cc(Br)c4n3)cn2)CC1`: the growth was 11.9% (inactive).

In the case of `C#CC(=O)N(c1ccc(OC)cc1OC)C(C(=O)NCC(=O)OCC)c1cccs1` (stereo not drawn), the growth was -78.8% (active).

Turning to `COc1ccc(/C=C(/C)c2ccc3ccc(OC)cc3[o+]2)c(O)c1`, the growth was -15.8% (active).

Take `Cc1ccc(-c2cc3nc(C(Cl)Cl)nc(C)n3n2)cc1`: the growth was 96.8% (inactive).

As for `Cc1ccc(-c2nnc(SCc3ccc(O)c4ncccc34)n2-c2ccccc2)cc1`, the growth was 3.35% (active).

Take `CCOc1ccccc1NC1=C(Cl)C(=O)c2nc(C)ccc2C1=O`: the growth was -82.2% (active).
